# From PubChem BioAssay
# Results filed as inconclusive are left out. The source made the active and inactive calls.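 Rule for the calls, unless noted: active = viability at or below 10% of carrier control in both of two separate runs; inconclusive = viability at or below 10% in only one of the two runs; inactive = the rest.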
# How the values were obtained:
# [1] = Her2 expression decrease, cell viability multiplex – SKBR3 breast tumor cells, AlphaScreen, ATP viability, primary screen (AID 461;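 active = Her2 level under about 52% in both replicate screens, with viability over 70% of control, limit read from the data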;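 for Her2 level: lower value means less Her2 protein in the cells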;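 for viability: percent of carrier control wells set as 100% viability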); settings: SKBR3 Her2 protein level, 18-24 h, measured here: SKBR3 viability, ATP luminescence, at 10 µM
# [2] = target: Receptor tyrosine-protein kinase erbB-2 (Homo sapiens) (UniProt P04626); assay: as above; settings: 18-24 h, at 10 µM, stronger effect = lower value
# Receptor tyrosine-protein kinase erbB-2 (Homo sapiens), sequence (P04626 whole entry, looked up): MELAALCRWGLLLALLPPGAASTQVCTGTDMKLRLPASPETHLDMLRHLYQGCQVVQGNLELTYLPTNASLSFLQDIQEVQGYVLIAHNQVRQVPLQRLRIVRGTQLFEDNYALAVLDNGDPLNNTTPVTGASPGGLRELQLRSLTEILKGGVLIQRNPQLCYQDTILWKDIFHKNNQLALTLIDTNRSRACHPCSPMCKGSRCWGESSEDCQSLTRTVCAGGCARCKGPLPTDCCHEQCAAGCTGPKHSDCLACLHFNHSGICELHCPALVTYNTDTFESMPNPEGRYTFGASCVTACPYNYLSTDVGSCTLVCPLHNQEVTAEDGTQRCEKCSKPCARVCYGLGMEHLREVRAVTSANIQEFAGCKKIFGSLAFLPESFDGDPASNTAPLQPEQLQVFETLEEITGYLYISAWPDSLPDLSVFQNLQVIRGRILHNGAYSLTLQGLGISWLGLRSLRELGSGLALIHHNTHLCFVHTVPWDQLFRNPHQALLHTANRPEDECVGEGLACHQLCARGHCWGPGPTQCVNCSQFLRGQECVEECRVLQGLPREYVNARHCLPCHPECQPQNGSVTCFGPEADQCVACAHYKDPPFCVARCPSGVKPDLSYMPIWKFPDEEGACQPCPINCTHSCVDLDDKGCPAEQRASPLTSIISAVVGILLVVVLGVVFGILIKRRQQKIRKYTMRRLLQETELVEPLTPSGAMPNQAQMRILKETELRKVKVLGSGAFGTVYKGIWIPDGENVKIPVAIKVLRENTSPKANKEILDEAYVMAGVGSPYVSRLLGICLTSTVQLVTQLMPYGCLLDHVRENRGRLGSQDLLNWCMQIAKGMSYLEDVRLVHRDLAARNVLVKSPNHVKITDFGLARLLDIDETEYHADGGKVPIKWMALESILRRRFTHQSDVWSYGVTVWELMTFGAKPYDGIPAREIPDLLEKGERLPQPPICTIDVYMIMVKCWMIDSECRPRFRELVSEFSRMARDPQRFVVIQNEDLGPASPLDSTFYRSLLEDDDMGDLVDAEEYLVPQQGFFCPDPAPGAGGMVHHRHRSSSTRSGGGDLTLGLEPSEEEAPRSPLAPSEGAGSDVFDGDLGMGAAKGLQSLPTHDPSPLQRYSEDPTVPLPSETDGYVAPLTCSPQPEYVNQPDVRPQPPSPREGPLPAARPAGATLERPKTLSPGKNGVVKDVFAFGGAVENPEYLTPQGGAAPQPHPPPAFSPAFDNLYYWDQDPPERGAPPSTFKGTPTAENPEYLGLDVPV
# [3] = reduced viability of SK-BR-3 breast cancer cells – cell-based, 24 h, human, pilot screen (AID 572); settings: SK-BR-3 viability, CellTiter-Glo luminescence, at 10 µM, stronger effect = lower value;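 note: compound exposure lasted between 18 and 24 h rather than exactly 24 h; 100% = carrier-treated control wells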
# [4] = HUVEC growth inhibition – cell-based, human, primary screen (AID 575;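 active = viability at or below 30% in both replicate assays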;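 note: 100% = median of untreated cell wells with 0.1% DMSO on each plate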); settings: HUVEC proliferation, CellTiter-Glo luminescence, 72 h; at 10 µM; stronger effect = lower value
# [5] = H69AR cell proliferation blockers – human, duplicate replicates, primary screen (AID 580;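 active = viability at or under a set limit in both replicates, limit being median viability minus 3 SD, cut at about 48% in these data, passing the limit was not always enough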;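 note: 100% = mean luminescence of untreated wells and 0% = no signal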); settings: H69AR lung tumor cells viability, ATP luminescence, 72 h; at 10 µM; stronger effect = lower value
# [6] = MRP1 drug-resistance reversers in H69AR cells – cell-based, doxorubicin co-treatment, pilot screen (AID 601;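 active = viability loss from added drug above about 55%, and viability with drug at most 40%, in both replicates, limit read from the data, passing the limit was not always enough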); settings: CellTiter-Glo, 72 h, at 10 µM; for differential viability (reversal): stronger effect = higher value
# [7] = yeast transport mutant growth inhibition pilot in 384-well plates, post-Golgi transport modulator project (AID 636; in the data active = inhibition above about 31%); settings: absorbance 615 nm, about 18 h, stronger effect = higher value
# [8] = growth suppression of yeast trafficking mutant, preliminary HTS, modulators of trafficking downstream of Golgi apparatus project, 1536-format plate, OD 615 nm (AID 637; in the data active = inhibition above about 30%); settings: yeast transport mutant growth, absorbance 615 nm, 18 h; stronger effect = higher value
# [9] = S. cerevisiae growth inhibition in permissive medium (OD615), pilot counter-assay for S. cerevisiae lifespan shortening project, permissive growth control (AID 705;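 active = growth inhibition above 25% in both replicates, a cutoff set 3 SD above the mean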); settings: OD615, 24 h, at 10 µM, stronger effect = higher value
# [10] = S. cerevisiae growth inhibition in restrictive medium, OD615, pilot screen, restrictive growth control, yeast lifespan reduction project (AID 706;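 active = growth inhibition above a set limit, 3 SD over mean compound inhibition, in both replicates, cut at about 43% in these data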;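 note: modified DeaD lifespan yeast strain shifted to restrictive glucose medium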); settings: OD615, 48 h, at 10 µM, stronger effect = higher value
# [11] = doxorubicin toxicity protection in MRP-1 cells – H69AR cells, CellTiter-Glo, duplicate, MRP-1 activator project, pilot screen (AID 807;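 active = viability increase at or above a cutoff of the median across tested compounds plus 3 SD, cut at about 8.5% in these data, passing the limit was not always enough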;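 note: compound pretreatment 18-22 h then 72 h combined with doxorubicin; 0% = doxorubicin alone and 100% = vehicle without doxorubicin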); settings: H69AR viability with doxorubicin, CellTiter-Glo luminescence; at 10 µM; stronger effect = higher value
# [12] = viability of HCT116 without oncogenic beta-catenin – human colon tumor cells, pilot screen (AID 823;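 active = cell viability at or below a set limit in both duplicate runs, the limit being the all-compound median minus 4 SD, cut at about 23% in these data, passing the limit was not always enough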;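 note: 0% = wells killed by 20 µM Hyamine and 100% = untreated DMSO cell wells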); settings: HCT116 beta-catenin knockout viability, CellTiter-Glo, 60 h; at 10 µM; stronger effect = lower value
# [13] = viability of PTEN-null HCT116 cells – cell-based, HCT116 clonal line, CellTiter-Glo, pilot screen (AID 824;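 active = viability at or below 27.92% in each of two runs, the all-compound median minus 4 SD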;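 note: 0% = 20 µM Hyamine control and 100% = vehicle cell control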); settings: HCT116 PTEN-deleted viability, 60 h, at 10 µM, stronger effect = lower value
# [14] = RAM pathway blockade in budding yeast – dse1pr::URA3 reporter, 5-FOA selection, pilot screen (AID 869;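 active = inhibition over a set limit, the all-compound mean plus 3 SD, in both replicate runs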;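 note: 0% = DMSO wells with no growth and 100% = 10 µM 1-NA-PP1 with full growth; RAM network block rescues cells from 5-FOA so hits raise OD615 growth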); settings: S. cerevisiae dse1pr::URA3 5-FOA growth, OD615, 2 d; at 10 µM; stronger effect = higher value; strain carries analog-sensitive mutant Cbk1 kinase
# [15] = RAM signaling pathway blockade in yeast – S. cerevisiae, Pdr1DBD-CYC8 efflux-inhibited sensitized strain, primary screen (AID 1298;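 active = RAM network inhibition above 8.4% in each of two replicates, 3 SD over the compound average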;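 note: 0% = DMSO untreated cells without growth and 100% = 10 µM 1-NA-PP1 full growth; higher means more yeast growth rescued from 5-FOA killing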); settings: S. cerevisiae cbk1-as DSE1-URA3 strain, 5-FOA growth OD615, 2 d; at 50 µM; stronger effect = higher value
# [16] = H69AR cells + 2 uM doxorubicin, measured here: viability with 2 uM doxorubicin, stronger effect = lower value
# [17] = H69AR cells, compound alone cytotoxicity
Compound,viability [1],Her2 level [2],viability [3],viability [4],viability [5],differential viability (reversal) ([6]; H69AR cells + 2 uM doxorubicin),"viability [6, 16]","viability [6, 17]",inhibition [7],inhibition [8],growth inhibition [9],growth inhibition [10],viability increase [11],viability [12],viability [13],inhibition [14],RAM network inhibition [15]
Cc1c(C(=O)NC2CC2)oc2ccc(S(=O)(=O)N3CCCCCC3)cc12,81.5%,106% (inactive),81.5% (inactive),96.8% (inactive),83% (inactive),-14.2% (inactive),97.1%,83%,-0.81% (inactive),3.44% (inactive),-7.49% (inactive),6.7% (inactive),3.84% (inactive),92.9% (inactive),90.8% (inactive),0.26% (inactive),4.34% (inactive)
O=C(CSc1ncnc2nc[nH]c12)c1ccc(Cl)cc1,76%,98% (inactive),76% (inactive),63% (inactive),91.1% (inactive),-8.57% (inactive),99.7%,91.1%,-3.47% (inactive),2.13% (inactive),1.02% (inactive),11.4% (inactive),-1.43% (inactive),39.8% (inactive),37.7% (inactive),1.29% (inactive),5.06% (inactive)
Cc1ccc(N2CCN(S(=O)(=O)N(C)C)CC2)c(C)c1,98.5%,116% (inactive),98.5% (inactive),90.6% (inactive),83.5% (inactive),-9.57% (inactive),93.1%,83.5%,1.73% (inactive),1.17% (inactive),-11.1% (inactive),-7.42% (inactive),0.57% (inactive),90.6% (inactive),88.1% (inactive),2.69% (inactive),6.03% (inactive)
CC(C)(C)NC(=O)Cn1c(=O)oc2ccc(Cl)cc21,96%,104% (inactive),96% (inactive),96.5% (inactive),92.9% (inactive),28.8% (inactive),64.1%,92.9%,-2.4% (inactive),0.83% (inactive),5.54% (inactive),5.01% (inactive),-4.63% (inactive),106% (inactive),100% (inactive),0.38% (inactive),7.56% (inactive)
Cc1ccc2cccc(SCC(=O)N3CCOCC3)c2n1,103%,89.5% (inactive),103% (inactive),61% (inactive),90.7% (inactive),-0.48% (inactive),91.2%,90.7%,-4.03% (inactive),-3.5% (inactive),2.63% (inactive),24.3% (inactive),-2.53% (inactive),98.9% (inactive),101% (inactive),2.27% (inactive),1.88% (inactive)
CCCc1cc(=O)oc2c(C)c3occ(C)c3cc12,112%,99.5% (inactive),112% (inactive),64.8% (inactive),98.2% (inactive),4.94% (inactive),93.3%,98.2%,-0.68% (inactive),-3.02% (inactive),-2.79% (inactive),0.83% (inactive),-4.59% (inactive),77.4% (inactive),79.5% (inactive),3.16% (inactive),3.02% (inactive)
CCOC(=O)N1CCC(NC(=O)Cn2c3c(c(-c4ccccc4Cl)cc2=O)CCC3)CC1,94.5%,92.5% (inactive),94.5% (inactive),123% (inactive),89.7% (inactive),0.145% (inactive),89.6%,89.7%,-6.67% (inactive),-1.67% (inactive),-9.94% (inactive),-0.355% (inactive),-0.33% (inactive),88.8% (inactive),91.9% (inactive),2.06% (inactive),4.05% (inactive)
COc1ccc(N2CCN(Cc3nc4c(c(=O)n(C)c(=O)n4C)n3Cc3ccccc3C)CC2)cc1,92.5%,81% (inactive),92.5% (inactive),94.5% (inactive),80% (inactive),25.1% (inactive),54.9%,80%,-2.4% (inactive),-2% (inactive),-12.5% (inactive),-24.9% (inactive),-4.52% (inactive),90.7% (inactive),77.6% (inactive),1.29% (inactive),-0.26% (inactive)
COc1cccc(C2CC(c3ccc(F)cc3)Nc3nc(N)nn32)c1 (stereo not drawn),100%,106% (inactive),100% (inactive),99.9% (inactive),103% (inactive),3.04% (inactive),99.9%,103%,-2.67% (inactive),14.9% (inactive),-3.78% (inactive),4.35% (inactive),-0.39% (inactive),102% (inactive),95.5% (inactive),0.725% (inactive),5.03% (inactive)
CCOC(=O)/C(C#N)=C(/C)c1ccc(OC)cc1,96%,104% (inactive),96% (inactive),110% (inactive),102% (inactive),5.39% (inactive),96.2%,102%,-2.53% (inactive),-7.74% (inactive),-14.7% (inactive),-5.52% (inactive),0.09% (inactive),99.5% (inactive),99% (inactive),1.11% (inactive),3.87% (inactive)
Cc1cccc(N2C(=O)CC(N3CCN(c4cccc(C(F)(F)F)c4)CC3)C2=O)c1 (stereo not drawn),94.5%,74.5% (inactive),94.5% (inactive),73.2% (inactive),96.9% (inactive),6.09% (inactive),90.8%,96.9%,-2.86% (inactive),-9% (inactive),-12.6% (inactive),-8.65% (inactive),3.91% (inactive),97.3% (inactive),97.8% (inactive),1.32% (inactive),5.57% (inactive)
CCCC(=O)C1=C(N(C)c2ccccc2)CC(C)(C)C(C(=O)OC)C1=O (stereo not drawn),95%,81% (inactive),95% (inactive),97.9% (inactive),94.4% (inactive),1.22% (inactive),93.2%,94.4%,-2.47% (inactive),-2.83% (inactive),-1.78% (inactive),-2.86% (inactive),-3.32% (inactive),93.7% (inactive),92.9% (inactive),-0.705% (inactive),0.26% (inactive)
CC(NC(=O)c1noc2c1CCCCC2)c1ccccc1 (stereo not drawn),85.5%,93.5% (inactive),85.5% (inactive),89.1% (inactive),110% (inactive),18.1% (inactive),91.7%,110%,-3.59% (inactive),-2% (inactive),-16.4% (inactive),-14.1% (inactive),1.66% (inactive),100% (inactive),102% (inactive),-0.27% (inactive),1.85% (inactive)
CCN(CC)CCn1c(=N)n(CCO)c2ccccc21,94.5%,94% (inactive),94.5% (inactive),107% (inactive),101% (inactive),8.55% (inactive),92.9%,101%,-5.32% (inactive),2.33% (inactive),0.615% (inactive),1.18% (inactive),-0.4% (inactive),101% (inactive),97.5% (inactive),0.605% (inactive),4.92% (inactive)
COc1ccc(-c2nc(CSCC(=O)NCc3ccc4c(c3)OCO4)c(C)o2)cc1OC,98%,108% (inactive),98% (inactive),92.9% (inactive),84.9% (inactive),-7.12% (inactive),92%,84.9%,-4% (inactive),1.5% (inactive),-13.4% (inactive),-12.2% (inactive),-3.57% (inactive),84.7% (inactive),74.1% (inactive),0.57% (inactive),6.3% (inactive)
CCn1c(SCC(=O)Nc2cc(C)ccc2C)nc2c(c1=O)SC(C)C2 (stereo not drawn),90.5%,116% (inactive),90.5% (inactive),74% (inactive),83.1% (inactive),15.4% (inactive),67.8%,83.1%,-1.73% (inactive),-0.5% (inactive),-9.3% (inactive),-6.79% (inactive),-4.15% (inactive),93.6% (inactive),91.5% (inactive),1.16% (inactive),4.64% (inactive)
CC1CCCC(N2CCN(C(=O)c3ccc(F)cc3)CC2)C1 (stereo not drawn),95%,109% (inactive),95% (inactive),75.4% (inactive),91.3% (inactive),1.66% (inactive),89.6%,91.3%,1.2% (inactive),3.5% (inactive),-0.99% (inactive),-4.36% (inactive),-0.74% (inactive),101% (inactive),98.5% (inactive),0.22% (inactive),-0.84% (inactive)
O=C(NC1CCN(Cc2ccccc2)CC1)C1CCN(S(=O)(=O)c2cccc3cccnc23)CC1,96.5%,97.5% (inactive),96.5% (inactive),86.9% (inactive),102% (inactive),1.09% (inactive),101%,102%,-0.13% (inactive),-2.62% (inactive),5.75% (inactive),1.73% (inactive),1.84% (inactive),88.3% (inactive),96% (inactive),-0.18% (inactive),1.59% (inactive)
Cc1nc2ccc(S(=O)(=O)NC(C(=O)NCc3cccs3)C(C)C)cc2s1 (stereo not drawn),88.5%,116% (inactive),88.5% (inactive),97.9% (inactive),111% (inactive),18.2% (inactive),92.6%,111%,-5% (inactive),-2.67% (inactive),-3.81% (inactive),-9.54% (inactive),-0.45% (inactive),102% (inactive),99.6% (inactive),2.96% (inactive),5.02% (inactive)
